The panel holds about 83,000 compounds, 20% with a hit somewhere; the sample as a whole holds those more often.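 Percent growth is the endpoint: 0 to 100 indicates growth inhibition (40 means 60% inhibition), 0 means no net growth, and negative values indicate cell death.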 Activity calls are given as the source filed them. Rule for the calls: active = growth percent below 10; inactive = the rest.
What was measured:
Test in all cases: NCI-60 one-dose screen, 48 h (100 = growth as untreated, 0 = no growth, -100 = all killed)
Settings in all cases: 10 µM unless noted
NCI-H23 lung = system: NCI-H23 lung
NCI-H226 lung = system: NCI-H226 lung
NCI-H322M lung = system: NCI-H322M lung
HOP-62 NSCLC = system: HOP-62 NSCLC
NCI-H460 lung = system: NCI-H460 lung
HOP-92 NSCLC = system: HOP-92 NSCLC
NCI-H522 lung = system: NCI-H522 lung
A549/ATCC NSCLC = system: A549/ATCC NSCLC
786-0 renal = system: 786-0 renal
COLO 205 colon = system: COLO 205 colon
DU-145 prostate = system: DU-145 prostate
K-562 leukemia = system: K-562 leukemia
MALME-3M melanoma = system: MALME-3M melanoma
MDA-MB-231 breast = system: MDA-MB-231 breast
RXF 393 renal = system: RXF 393 renal
SF-268 CNS = system: SF-268 CNS
SF-295 CNS = system: SF-295 CNS
SF-539 CNS = system: SF-539 CNS
UACC-257 melanoma = system: UACC-257 melanoma
M14 melanoma = system: M14 melanoma

Measured: growth

CC(=O)N(Cc1ccccc1)c1nc2ccc(O)c(CN(C)C)c2s1
inactive: NCI-H23 lung 96.7% | NCI-H226 lung 90.5% | NCI-H322M lung 103% | HOP-62 NSCLC 90.6% | NCI-H460 lung 100% | HOP-92 NSCLC 37.6% | NCI-H522 lung 90.2% | A549/ATCC NSCLC 98.4% | 786-0 renal 97.6% | COLO 205 colon 116% | DU-145 prostate 108% | K-562 leukemia 92.5% | MALME-3M melanoma 98.1% | MDA-MB-231 breast 96% | RXF 393 renal 98.2% | SF-268 CNS 94.6% | SF-295 CNS 92.6% | SF-539 CNS 97.2% | UACC-257 melanoma 102% | M14 melanoma 104%

O=C1CCCc2nc3sc4c(=O)n(-c5ccccc5Cl)nnc4c3cc21
inactive: NCI-H23 lung 101% | NCI-H226 lung 89.1% | NCI-H322M lung 101% | HOP-62 NSCLC 94.3% | NCI-H460 lung 100% | HOP-92 NSCLC 94.9% | NCI-H522 lung 74.5% | A549/ATCC NSCLC 80% | 786-0 renal 86.6% | COLO 205 colon 105% | DU-145 prostate 111% | K-562 leukemia 102% | MALME-3M melanoma 102% | MDA-MB-231 breast 93.6% | RXF 393 renal 91.2% | SF-268 CNS 103% | SF-295 CNS 95.1% | SF-539 CNS 103% | UACC-257 melanoma 85.3% | M14 melanoma 106%

CCN(CC)CCNC(=O)c1ccc(-c2nc3ccc4[nH]ncc4c3c3c2CCCC3)cc1
inactive: NCI-H23 lung 65.3% | NCI-H226 lung 64.7% | NCI-H322M lung 55.8% | HOP-62 NSCLC 57.3% | NCI-H460 lung 60.5% | HOP-92 NSCLC 73% | NCI-H522 lung 50.6% | A549/ATCC NSCLC 56.1% | 786-0 renal 50.6% | COLO 205 colon 63.6% | DU-145 prostate 53.5% | K-562 leukemia 30% | MALME-3M melanoma 79.1% | MDA-MB-231 breast 59.6% | RXF 393 renal 36.4% | SF-268 CNS 58.6% | SF-295 CNS 80.2% | SF-539 CNS 61.2% | UACC-257 melanoma 96.7% | M14 melanoma 52.9%

COc1ccc2c(c1)c(-c1cc(-c3cn(C)c4ccc(OC)cc34)on1)cn2C
inactive: NCI-H23 lung 84.1% | NCI-H226 lung 88% | NCI-H322M lung 96.6% | HOP-62 NSCLC 141% | NCI-H460 lung 109% | HOP-92 NSCLC 59% | NCI-H522 lung 90.2% | A549/ATCC NSCLC 109% | 786-0 renal 102% | COLO 205 colon 112% | DU-145 prostate 114% | K-562 leukemia 98.5% | MALME-3M melanoma 106% | MDA-MB-231 breast 100% | RXF 393 renal 119% | SF-268 CNS 102% | SF-295 CNS 101% | SF-539 CNS 101% | UACC-257 melanoma 107% | M14 melanoma 90.1%

O=C(c1ccc(F)c(Cl)c1)N1c2ccccc2Sc2ccccc21
inactive: NCI-H23 lung 78.5% | NCI-H226 lung 77.3% | NCI-H322M lung 102% | HOP-62 NSCLC 76.6% | NCI-H460 lung 99.5% | HOP-92 NSCLC 37% | NCI-H522 lung 42.5% | A549/ATCC NSCLC 65.6% | 786-0 renal 79.8% | COLO 205 colon 44.7% | DU-145 prostate 90.3% | K-562 leukemia 21.5% | MALME-3M melanoma 64.1% | MDA-MB-231 breast 61% | RXF 393 renal 70.8% | SF-268 CNS 66.8% | SF-295 CNS 64.3% | SF-539 CNS 62.3% | UACC-257 melanoma 61% | M14 melanoma 53.1%

C#Cc1cccc(Nc2nc3ccc([N+](=O)[O-])cc3nc2Nc2cccc(C#C)c2)c1
active: NCI-H23 lung -54.6% | NCI-H226 lung -42.3% | NCI-H322M lung 1.22% | HOP-62 NSCLC -94.7% | NCI-H460 lung -57.6% | HOP-92 NSCLC -24.9% | NCI-H522 lung -64% | A549/ATCC NSCLC -45.7% | 786-0 renal -56.7% | COLO 205 colon -87.3% | DU-145 prostate -52.4% | K-562 leukemia -57.5% | MALME-3M melanoma -29.5% | MDA-MB-231 breast -57% | RXF 393 renal -56.4% | SF-268 CNS -51.4% | SF-295 CNS -69.4% | SF-539 CNS -77.4% | UACC-257 melanoma -70.1% | M14 melanoma -82%

COc1ccc(C2CC(c3ccc4c(c3)OCO4)=Nc3c(N)ncnc3N2)cc1 (stereo not given)
inactive: NCI-H23 lung 107% | NCI-H226 lung 100% | NCI-H322M lung 95.4% | HOP-62 NSCLC 88.6% | NCI-H460 lung 111% | HOP-92 NSCLC 62.4% | NCI-H522 lung 108% | A549/ATCC NSCLC 104% | 786-0 renal 102% | COLO 205 colon 100% | DU-145 prostate 141% | K-562 leukemia 99.6% | MALME-3M melanoma 106% | MDA-MB-231 breast 90.1% | RXF 393 renal 84.3% | SF-268 CNS 93.3% | SF-295 CNS 168% | SF-539 CNS 110% | UACC-257 melanoma 107% | M14 melanoma 105%

O=C(Nc1cccc(NC(=O)C2CCCCC2)c1)c1ccccn1
inactive: NCI-H23 lung 88.3% | NCI-H226 lung 106% | NCI-H322M lung 89.2% | HOP-62 NSCLC 100% | NCI-H460 lung 114% | HOP-92 NSCLC 112% | NCI-H522 lung 89.9% | A549/ATCC NSCLC 102% | 786-0 renal 95% | COLO 205 colon 117% | DU-145 prostate 103% | K-562 leukemia 85.2% | MALME-3M melanoma 91% | MDA-MB-231 breast 104% | RXF 393 renal 125% | SF-268 CNS 95.7% | SF-295 CNS 97.9% | SF-539 CNS 98.1% | UACC-257 melanoma 108% | M14 melanoma 91.7%

Cc1ccc(C)n1/C=C/n1c(C)ccc1C
inactive: NCI-H23 lung 94.7% | NCI-H226 lung 99% | NCI-H322M lung 103% | HOP-62 NSCLC 114% | NCI-H460 lung 110% | HOP-92 NSCLC 75% | NCI-H522 lung 83.8% | A549/ATCC NSCLC 95.5% | 786-0 renal 107% | COLO 205 colon 96.9% | DU-145 prostate 113% | K-562 leukemia 117% | MALME-3M melanoma 117% | MDA-MB-231 breast 99.2% | RXF 393 renal 102% | SF-268 CNS 143% | SF-295 CNS 76.9% | SF-539 CNS 100% | UACC-257 melanoma 119% | M14 melanoma 110%

COc1cc(C2Cc3ncccc3-c3[nH]c(=O)c4cccnc4c32)cc(OC)c1OC (stereo not given)
active: NCI-H460 lung 9.39% | NCI-H522 lung -31% | COLO 205 colon -20% | RXF 393 renal 8.5% | SF-295 CNS 1.73% | SF-539 CNS -18.8%
inactive: NCI-H23 lung 35.3% | NCI-H226 lung 62.8% | NCI-H322M lung 55.5% | HOP-62 NSCLC 21.7% | HOP-92 NSCLC 67.5% | A549/ATCC NSCLC 20.4% | 786-0 renal 33% | DU-145 prostate 23% | K-562 leukemia 16.3% | MALME-3M melanoma 77.6% | MDA-MB-231 breast 31% | SF-268 CNS 44.1% | UACC-257 melanoma 56.9% | M14 melanoma 10.3%

Cc1ccc(C)c2c1C(O)(C#Cc1ccccc1)c1ccccc1C2(O)C#Cc1ccccc1 (stereo not given)
active: HOP-92 NSCLC 3% | SF-295 CNS 4.71%
inactive: NCI-H23 lung 92.4% | NCI-H226 lung 89.9% | NCI-H322M lung 55.8% | HOP-62 NSCLC 75.1% | NCI-H460 lung 23.8% | NCI-H522 lung 57.2% | A549/ATCC NSCLC 47.5% | 786-0 renal 70.5% | COLO 205 colon 48.4% | DU-145 prostate 87% | K-562 leukemia 22.2% | MALME-3M melanoma 39.2% | MDA-MB-231 breast 77% | RXF 393 renal 64.5% | SF-268 CNS 56.5% | SF-539 CNS 56.8% | UACC-257 melanoma 63% | M14 melanoma 58.9%

COc1ccc(-c2cc(-c3ccc(OC)cc3)nc(NCCCNc3ccnc4cc(Cl)ccc34)n2)cc1
inactive: NCI-H23 lung 81.3% | NCI-H226 lung 70.5% | NCI-H322M lung 98.4% | HOP-62 NSCLC 87.4% | HOP-92 NSCLC 55.9% | NCI-H522 lung 87.4% | A549/ATCC NSCLC 17.8% | MDA-MB-231 breast 76.7% | RXF 393 renal 24.2% | SF-268 CNS 85.3% | SF-295 CNS 83.8% | SF-539 CNS 63.4% | UACC-257 melanoma 46.2% | M14 melanoma 33.3%
active: NCI-H460 lung -39.5% | 786-0 renal -88.6% | COLO 205 colon 2.44% | DU-145 prostate -2.21% | K-562 leukemia -14.3% | MALME-3M melanoma -75.6%

C=C1C(=O)O[C@H]2[C@H]1CC/C(COC(=O)/C=C\C(=O)NCc1ccc(Cn3c(=O)sn(-c4ccccc4)c3=O)cc1)=C\CC[C@@]1(C)O[C@@H]21
active: NCI-H522 lung -5.66% | COLO 205 colon 9.17%
inactive: NCI-H23 lung 92.1% | NCI-H226 lung 105% | NCI-H322M lung 107% | HOP-62 NSCLC 105% | NCI-H460 lung 96.7% | HOP-92 NSCLC 84.4% | A549/ATCC NSCLC 98% | 786-0 renal 70.5% | DU-145 prostate 55.7% | K-562 leukemia 16.2% | MALME-3M melanoma 55.9% | MDA-MB-231 breast 85.6% | RXF 393 renal 84.3% | SF-268 CNS 99.1% | SF-295 CNS 103% | SF-539 CNS 92% | UACC-257 melanoma 73.8% | M14 melanoma 47.8%

COc1ccc(/C(C)=C(\c2ccc(OCCN3CCCCCC3)cc2)c2ccc(OC(=O)c3ccccc3)cc2)cc1
active: K-562 leukemia 1.82% | UACC-257 melanoma -15.5% | M14 melanoma -39%
inactive: NCI-H23 lung 52.2% | NCI-H226 lung 75.3% | NCI-H322M lung 80.5% | HOP-62 NSCLC 75.7% | NCI-H460 lung 10.2% | HOP-92 NSCLC 54.4% | NCI-H522 lung 68.3% | A549/ATCC NSCLC 41.1% | 786-0 renal 27.5% | COLO 205 colon 12.4% | DU-145 prostate 71.8% | MALME-3M melanoma 22.7% | MDA-MB-231 breast 52.6% | RXF 393 renal 16.4% | SF-268 CNS 44.4% | SF-295 CNS 20.6% | SF-539 CNS 45.2%

COc1cc(Nc2c3ccc(Cl)cc3nc3ccc(OC)cc23)c2ncccc2c1
inactive: NCI-H23 lung 50% | NCI-H226 lung 62.1% | NCI-H322M lung 47.9% | HOP-62 NSCLC 50.1% | NCI-H460 lung 21% | NCI-H522 lung 49.7% | A549/ATCC NSCLC 34.3% | 786-0 renal 60.4% | COLO 205 colon 59.6% | DU-145 prostate 39.4% | K-562 leukemia 53.2% | MALME-3M melanoma 32.1% | MDA-MB-231 breast 34% | RXF 393 renal 45.5% | SF-268 CNS 43.3% | SF-295 CNS 46.2% | SF-539 CNS 45% | UACC-257 melanoma 59.6% | M14 melanoma 49.5%
active: HOP-92 NSCLC -0.879%

From PubChem BioAssay (NCI)
